Reference: the supplement of paper PMC8183993
Where “and” joins values, the source holds several entries; their conditions need not be identical. Identical values can stand only once. Counter-ions that a name gives are not always drawn. ± gives the standard deviation of the averaged measurements. The full ranking holds about 3,100 compounds; the median of “mean cytoplasmic OPP incorporation (global translation) relative to DMSO” is about 100, and the lowest 2% start at about 56. The list comes from a sample in which the lowest values are over-represented; it also holds similar structures and randomly drawn compounds.

System: U2OS
Assay: mean cytoplasmic OPP incorporation (global translation) relative to DMSO (% of DMSO); higher = more protein synthesis
Details: 10 µM; 24 h
Experimental: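 Primary image-based screen in U2OS cells: compounds at 10 uM for 24 h, then a 1 h o-propargyl-puromycin (OPP) pulse, click labelling, and high-throughput microscopy. Mean cytoplasmic OPP intensity and nuclei count were normalised to DMSO wells within each plate (DMSO = 100) and averaged over triplicate plates.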

Row | SMILES | mean cytoplasmic OPP incorporation
1 | CCOc1cc(N2CCC(O)CC2)ccc1Nc1ncc2c(n1)N(C)c1ccccc1C(=O)N2C | 110
2 | COc1cc(N2CCC(N)CC2)ccc1Nc1ncc(Cl)c(-c2c[nH]c3ccccc23)n1 | 36.5
3 | CNC(=O)c1ccccc1Nc1nc(Nc2ccc(N3CCOCC3)cc2OC)ncc1Cl | 90.7 ± 4.2
4 | OCc1c[nH]c2ccccc12 [Indole-3-carbinol] | 113
5 | O=C(/C=C/c1ccc(CN(CCO)CCc2c[nH]c3ccccc23)cc1)NO [LAQ824 (NVP-LAQ824, Dacinostat)] | 47.7
6 | c1ccc2c(Cc3c[nH]c4ccccc34)c[nH]c2c1 [Diindolylmethane] | 93.7
7 | CC(C)C[C@H](NC(=O)N[C@H](C(=O)N[C@@H](CCC(N)=O)C(=O)N[C@@H](C)C=O)[C@@H]1CCNC(=N)N1)C(=O)O [Elastatinal] | 98.9
8 | COc1cc(OC)c(C(=O)CCCCN2CCC3(CC2)NC(=O)NC3=O)cc1NS(=O)(=O)c1ccc(C(F)(F)F)cc1 | 129
9 | CC1(C)CCC2=C(O1)c1ccccc1C(=O)C2=O | 110
10 | CC1=CC(=O)c2ccccc2C1=O [Menadione] | 95.2
11 | CC1(C)C(=O)NC2=C1C(=O)C(=O)c1ccccc12 | 59.6 and 42.6
12 | c1cc2c(cc1C1CCCCC1)c1c3n2CCNC3CCC1 (centres undefined) [Tetrindole mesylate] | 129
13 | C=C(C)[C@@H](CC=C(C)C)C[C@@]12C[C@@H](CC=C(C)C)C(C)(C)[C@@](CC=C(C)C)(C(=O)C(C(=O)c3ccc(O)c(O)c3)=C1O)C2=O [Garcinol] | 100
14 | C[C@@H](NCc1cc(Br)cc2[nH]c(=O)c(=O)[nH]c12)P(=O)(O)O | 96.4
15 | Cc1ccc(C(=O)Nc2ccc(CN3CCN(C)CC3)c(C(F)(F)F)c2)cc1C#Cc1cnc2[nH]ncc2c1 [GZD824 Dimesylate] | 37.4
16 | Cc1ccc(NC(=O)c2ccc(CN3CC[C@H](N(C)C)C3)c(C(F)(F)F)c2)cc1Nc1nccc(-c2cncnc2)n1 [Bafetinib (INNO-406)] | 118
17 | Cc1ccc(C(=O)Nc2ccc(CN3CCN(C)CC3)c(C(F)(F)F)c2)cc1C#Cc1cnc2cccnn12 | 32.7
18 | Cc1ccc(C(=O)Nc2cccc(C(F)(F)F)c2)cc1Nc1nc(-c2cccnc2)nc2c1cnn2C | 145
19 | O=C(Cc1ccccc1)Nc1cccc(C(=O)Nc2ccccc2C(=O)O)c1 | 106
20 | S=c1ccss1 [1,2-Dithiole-3-thione] | 115
21 | CC[C@H](C)[C@H](N)C(=O)N1CCSC1 [P32/98 hemifumarate salt] | 107

Row | SMILES | mean cytoplasmic OPP incorporation
22 | O=C(/C=C/c1ccc2ccccc2n1)c1ccncc1 | 26.3
23 | NC(=O)c1ccncc1 [Isonicotinamide] | 109
24 | C=CC(=O)c1ccc2ccccc2c1 | 100
25 | COc1cc2c(NC3CCN(C)CC3)nc(N3CCCN(C)CC3)nc2cc1OCCCN(C)C | 112
26 | CCn1nnc2c(N3CCOCC3)nc(-c3ccc(NC(=O)Nc4ccc(C(=O)N5CCN(C)CC5)cc4)cc3)nc21 | 67.6
27 | NC(=O)Nc1sc(-c2ccc(F)cc2)cc1C(N)=O | 76.5 ± 9.7
28 | NC(=O)Nc1cc(-c2cccc(F)c2)sc1C(=O)N[C@H]1CCCNC1 | 25.1
29 | Cc1c(C(=O)NC2CCCCC2)sc2nc3ccc(N)cc3n12 | 106
30 | C[C@H]1O[C@@H](O[C@H]2[C@@H](O)C[C@H](O[C@H]3[C@@H](O)C[C@H](O[C@H]4CC[C@@]5(C)[C@H](CC[C@@H]6[C@@H]5C[C@@H](O)[C@]5(C)[C@@H](C7=CC(=O)OC7)CC[C@]65O)C4)O[C@@H]3C)O[C@@H]2C)C[C@H](O)[C@@H]1O [Digoxin] | 19
31 | Oc1ccc(-c2nc3cc(O)cc(Br)c3o2)cc1 | 89.5
32 | O=C[C@@H]1CCCN1C(=O)[C@@H]1CCCN1C(=O)OCc1ccccc1 [Z-Prolyl-prolinal] | 98
33 | N#C/C(=C\c1ccc(O)c(O)c1)C(=O)NCCCCc1ccccc1 | 87.8
34 | CCCCC[C@H](O)CC(=O)CCc1ccc(O)c(OC)c1 [Gingerol] | 102
35 | NC(C(=O)O)c1cc(O)cc(O)c1 (racemic) | 107
36 | N[C@@H](Cc1cc(I)c(O)c(I)c1)C(=O)O [3,5-Diiodo-L-tyrosine] | 100
37 | CS(=O)(=O)Nc1ccc([N+](=O)[O-])cc1Oc1ccccc1 [Nimesulide] | 97.3 ± 5.5
38 | O=[N+]([O-])c1ccc2c(c1)S(=O)(=O)C=C2 [Stattic] | 48.5
39 | O=C1Nc2ccc([N+](=O)[O-])cc2C1=O [5-Nitroisatin] | 104
40 | O=C(O)c1ccc(-c2ccc3cc(O)c(C45CC6CC(CC(C6)C4)C5)cc3c2)cc1 | 98.8
41 | Cc1ccc(C(=O)c2cc(/C=C/C(=O)NO)n(C)c2)cc1 | 99.3
42 | C1CCC(C(CC2CCCCN2)C2CCCCC2)CC1 (centres undefined) [Perhexiline maleate] | 53

Row | SMILES | mean cytoplasmic OPP incorporation
43 | CNC(C)C1CCC(N)C(OC2C(N)CC(N)C(OC3OCC(C)(O)C(NC)C3O)C2O)O1 (centres undefined) [Gentamycin sulfate (Gentacycol)] | 107
44 | NCC1CCN(c2nccc(-c3ccc4ccccc4c3)n2)CC1 | 88.3
45 | C[C@H]1CC[C@@]2(OC1)O[C@H]1C[C@H]3[C@@H]4CC[C@@H]5C[C@@H](O[C@@H]6O[C@H](CO)[C@H](O)[C@H](O)[C@H]6O[C@@H]6O[C@H](CO)[C@@H](O)[C@H](O)[C@H]6O)CC[C@]5(C)[C@H]4CC[C@]3(C)[C@H]1[C@@H]2C [Timosaponin A-III] | 111
46 | C=CC(=O)Nc1cccc(Oc2nc(Nc3ccc(N4CCN(C)CC4)cc3)ncc2Cl)c1 | 64.9
47 | CNC(=O)c1nn(C)c2c1C(C)(C)Cc1cnc(Nc3ccc(N4CCN(C)CC4)cc3)nc1-2 | 89.3 and 44.9
48 | C=CC(=O)Nc1cccc(Sc2nc(Nc3ccc(N4CCN(C)CC4)cc3)ncc2Cl)c1 | 57.4
49 | O=C(NC[C@H](O)CN1CCc2ccccc2C1)c1ccnc(NC2CCC2)c1 | 107
50 | NCCCCCCCCCCNS(=O)(=O)c1cccc2c(Cl)cccc12 [A-7 hydrochloride] | 115
51 | CC(C)c1ccc(Cn2ccc3c4c(N)nc(NC5CC5)nc4ccc32)cc1 | 40.1
52 | O=C(NCCN1CCCCC1)c1ccc(I)cc1 [N-[2-(Piperidinylamino)ethyl]-4-iodobenzamide] | 100
53 | CC(C)n1nc(-c2cc3cc(O)ccc3[nH]2)c2c(N)ncnc21 [Torkinib (PP242)] | 52.5
54 | CC(C)(C)n1nc(-c2cccc3ccccc23)c2c(N)ncnc21 [1-Naphthyl PP1] | 93
55 | CC(C)n1nc(-c2ccc3oc(N)nc3c2)c2c(N)ncnc21 | 53.5 ± 16
56 | Cc1ccccc1-n1c(Cn2nc(-c3cccc(O)c3)c3c(N)ncnc32)nc2cccc(C)c2c1=O | 102
57 | C[C@H](Cn1cnc2c(N)ncnc21)OCP(=O)(O)O [Tenofovir (Viread)] | 99.5
58 | CCO/C(O)=C1\C(C)=NC(c2ccccc2)=C(C(=O)OCc2ccc([N+](=O)[O-])cc2)C1C#Cc1ccccc1 (centres undefined) | 108
59 | CC1=C(/C=C/C(C)=C\C=C\C(C)=C\C(=O)O)C(C)(C)CCC1 [9-cis Retinoic acid] | 96.4
60 | Nc1ccc(CC(CC(=O)O)C(=O)O)cc1 [4-Amino-D, L-benzylsuccinic acid] | 104
61 | CC(C)[C@@H](O)CC[C@@H](C)[C@H]1CC[C@H]2[C@@H]3CC=C4C[C@@H](O)CC[C@]4(C)[C@H]3CC[C@]12C [24(S)-Hydroxycholesterol] | 104
62 | Cc1ccc2nc(NCCN)c3ncc(C)n3c2c1 | 56.1
63 | Cc1ncc(-c2ccnc(Nc3ccc(S(C)(=O)=O)cc3)n2)n1C(C)C | 55.9

Row | SMILES | mean cytoplasmic OPP incorporation
64 | Cc1ccnc(NS(=O)(=O)c2ccc(NC(=O)Nc3ccc(S(=O)(=O)Nc4nccc(C)n4)cc3)cc2)n1 | 96.2
65 | Cc1nc(N)sc1-c1ccnc(Nc2ccc(N3CCOCC3)cc2)n1 | 93.4
66 | C[C@]12CC[C@@H](O)C[C@@H]1CC[C@@H]1[C@@H]2CC[C@]2(C)C=CC[C@@H]12 [3a, 5a-Androstenol] | 97.3
67 | Cn1cc(C2=C(c3cn(CCCSC(=N)N)c4ccccc34)C(=O)NC2=O)c2ccccc21 [Ro 31-8220 mesylate] | 62.4
68 | Cn1cc(C2=C(c3ccc(Cl)cc3Cl)C(=O)NC2=O)c2ccccc21 | 104 and 106
69 | CN(C)CCCn1cc(C2=C(c3c[nH]c4ccccc34)C(=O)NC2=O)c2ccccc21 | 90.7 and 79.3
70 | Cn1cc(C2=C(c3cn(CCCSC(=N)N)c4ccccc34)C(=O)NC2=O)c2ccccc21 [Ro 31-8220 Mesylate] | 30.3
71 | CC(=O)C1=C(O)C=C2Oc3c(C(C)=O)c(O)c(C)c(O)c3[C@]2(C)C1=O [Usnic acid] | 101
72 | CC(=Nc1ccccc1N)c1c(C)cc(=O)n(O)c1O | 95.7
73 | COc1cccc(-c2cc(NCc3ccc4c(c3)OCO4)nc(N)n2)c1 | 92.3
74 | CNCCN1CCC(OCc2ccccc2)CC1 | 111
75 | Nc1ccccc1NC(=O)CCCCCCC(=O)Nc1ccccc1 | 92.9
76 | O=C(CCCCCCC(=O)Nc1cccnc1)NO [Pyroxamide] | 65.9
77 | O=C(CCCCCCC(=O)Nc1ccccc1)NO [Vorinostat] | 41.9
78 | CSCCC(C=O)NC(=O)C(CC(C)C)NC(=O)[C@H](CC(C)C)NC(C)=O (some centres undefined) [Calpain Inhibitor II (ALLM)] | 109
79 | COC1CCC(C(=O)c2ccc3nc4c(cc3c2)CCCO4)CC1 (centres undefined) | 98.8
80 | Nc1ncnc2c1c(-c1cnc3[nH]ccc3c1)nn2C1CCCC1 | 44.2
81 | N#CC[C@H](C1CCCC1)n1cc(-c2ncnc3[nH]ccc23)cn1 | 83.53 ± 0.64
82 | C=CC(=O)N1CCC[C@@H](n2nc(-c3ccc(Oc4ccccc4)cc3)c3c(N)ncnc32)C1 | 105 ± 2.3
83 | COc1cccc(/C=N/N=C/c2cccc(OC)c2)c1 | 99.7
84 | CC1=C(/C=C/C(C)=C/C=C/C(C)=C\CO)C(C)(C)CCC1 [13-cis-Retinol] | 90.9
